These results are taken from PubChem BioAssay AID588436 (Broad Institute, 2011).

The campaign covered roughly 350,000 compounds. About 550 (0.16%) were called active. No stated cut-off is given here; in the data, active means activation mostly above about 9.7% (no sharp cut-off); inconclusive means no clear call, values can overlap the other calls; inactive means mostly below about 3.7%. The full list was thinned out, with actives kept by preference.

This assay in a line: inducers of Vibrio cholerae quorum light production without autoinducers, primary screen, BH1578 luxS cqsA deficient, single point (AID 588436). Conditions: V. cholerae BH1578 lux reporter, luminescence, 6 h, at 18.7 µM; stronger effect = higher value.
For `CCc1nc2c(OCCOc3ccccc3)cccn2c1N(C=O)Cc1ccc(OC)cc1`, the activation is 4.55% (inactive).

In the case of `COc1ccc(S(=O)(=O)N2CCN(c3cnccn3)CC2)cc1`, the activation is 42.2% (active).

In the case of `Cc1nonc1C1CCCN1Cc1nc(-c2ccc(F)cc2F)oc1C` (stereo not given), the activation was 2.27% (inactive).

Regarding `CCN(CC(=O)Nc1ccccc1C(F)(F)F)C(=O)CSCc1c(C)noc1C`, the activation entry is “inactive”.

With `Cc1ccc(SCC(=O)c2sc(-c3ccccc3)nc2C)cc1`, the activation is 25% (active).

In the case of `COc1ccc(-n2ncc3c2CC(C)(C)CC3NC(=O)CCc2c(C)noc2C)cc1` (stereo not given), the activation was -0.606% (inactive).

As to `CCOC(=O)C1(CCOC)CCN(Cc2ccc(C(=O)OC)cc2)CC1`, the activation is 0.0345% (inactive).

On to `Cc1ccsc1C(=O)N[C@@H](C)c1nnc2ccccn12`, for which the activation is -5.76% (inactive).

In the case of `COC(=O)c1ccc(CNC(=O)Cn2cc(C)c(=O)[nH]c2=O)cc1`, the activation is -1.31% (inactive).

Turning to `CC(C)CC(=O)N1CCN(Cc2cccc(Cl)c2)CC1`, the activation result was “inactive”.

Regarding `NC(=O)c1nsc(C(=O)N(CC(=O)NCc2ccc(F)cc2)Cc2ccco2)c1N`, the activation is 25% (active).

As for `CCN(C[C@H]1N[C@@](CC)(C(=O)OC)[C@H]2C(=O)N(Cc3ccccc3)C(=O)[C@@H]12)S(=O)(=O)c1ccc(C(F)(F)F)cc1`, the activation entry was “inactive”.

As for `O=[N+]([O-])c1cnc2ccc3ccccc3c2c1`, the activation was 31.2% (active).

`CN(C)c1ccc(CNC23CN4CN(CN(C4)C2)C3)cc1`: the activation was 54% (active).

Take `Cc1ccsc1-c1nc(CSCC(=O)NCCN2CCCC2)c(C)o1`: the activation is -0.308% (inactive).

As for `CCOc1ccc(S(=O)(=O)N/N=C(\C)c2ccc(Cl)c(Cl)c2Cl)cc1`, the activation result was “inactive”.

In the case of `CS(=O)(=O)N1CCCC(C(=O)Nc2ccccc2C(F)(F)F)C1` (stereo not given), the activation was -3.85% (inactive).

Turning to `O=C(CN1CCCCCC1)Nc1ccc(Br)cc1Br`, the activation is -7.69% (inactive).

With `COc1cccc(-n2c(N)cc(=O)nc2SCC(=O)Nc2cc(C)on2)c1`, the activation is 0.462% (inactive).

Turning to `COc1ccc(N(CC(=O)NC2CCCCC2)C(=O)CNC(=O)c2ccco2)c(OC)c1`, the activation was 16.7% (active).

Regarding `Cc1nc(-c2ccc(Cl)cc2)sc1C(=O)CBr`, the activation was -3.57% (inactive).

As to `CC(=O)OCCN(CCCn1c(-c2ccncc2)nc2ccccc21)c1nc(-c2ccc(C)cc2)cs1`, the activation was -0.447% (inactive).

In the case of `CC(=O)N1CCN(C(=O)C2(NC(=O)Nc3ccc(C)cc3)CCCCC2)CC1`, the activation was -0.583% (inactive).

As for `CCCS(=O)(=O)N1CCCC(C(=O)N2CCN(c3ccccc3)CC2)C1` (stereo not given), the activation was 33.3% (active).

For `CCC1CCCCN1C(=O)Nc1cccc(NC(=O)N2CCCCC2CC)c1` (stereo not given), the activation result is “inactive”.

As for `CCNC(=O)CCc1nc(-c2ccc(C(C)(C)C)cc2)no1`, the activation entry is “inactive”.

`CC(CCc1ccccc1)NCC(O)c1cccc([N+](=O)[O-])c1` (stereo not given): the activation is -0.322% (inactive).

With `Cc1ccc(C(=O)N/N=C/c2sc(=O)n(Cc3cccc(C(=O)O)c3)c2Cl)cc1`, the activation was 0.645% (inactive).

Consider `CC(NCc1cccs1)C(=O)Nc1cc(Cl)cc(Cl)c1` (stereo not given), for which the activation was -0.542% (inactive).

For `CNc1cncc(-c2cccc(C(=O)N3CCOCC3)c2)n1`, the activation is 3.33% (inactive).

With `Cc1cccc(C(=O)OCC(=O)NC(C)C2CC3CCC2C3)c1O` (stereo not given), the activation entry is “inactive”.

For the compound `COC(=O)c1ccc(C2NC(=O)NC(C)=C2C(=O)N(C)C)cc1` (stereo not given), the activation is -3.1% (inactive).

For `Cc1c(Br)c([N+](=O)[O-])nn1CC(=O)Nc1sc2c(c1C(=O)OC(C)C)CCC(C)C2` (stereo not given), the activation was -0.23% (inactive).

With `CCCNC(=O)C1(C)CCCN(Cc2cccc(C(F)(F)F)c2)C1` (stereo not given), the activation entry is “inactive”.

Regarding `COP1(=O)C[C@@H](O)[C@@H](O)[C@@H](COCc2ccccc2)O1` (stereo not given in full), the activation result is “inactive”.
